The list is not random: actives were taken first. Their share in the collection is about 1.3%.
IL-2 act: qHTS of IL-2 Activators. IL-2 activation reporter assay, cell-based qHTS; stimulated with anti-CD3/CD4/CD28 beads; in transgenic mouse T cells. activation, % (series mostly up to about 46 µM). 360,000 tested, 0.065% active. AID 652025, 2013; in the data active means activation above about 50%; inconclusive means mostly about 30% to 49%
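First, unstimulated transgenic mouse T cells were exposed to compound for 60 min. Next, anti-CD3/anti-CD4-coated beads with anti-CD28 were added. Finally, after 18 h at 37 degrees C, EGFP and DsRed were imaged.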
Mito fusion yeast: qHTS Assay for Small Molecule Inhibitors of Mitochondrial Division or Activators of Mitochondrial Fusion | 320,000 tested, 0.23% active | S. cerevisiae fusion-defective mutant growth rescue, CellTiterGlo 48 h | Potency, µM (series often up to 46.1 µM), actives largely listed as activators; further: nearly all actives have a fitted effect of over 45% in size
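Yeast fusion mutant, YPEG (non-fermentable carbon), compound, 48 h at 37C non-permissive; CellTiterGlo added, 10 min RT, luminescence read. Rescued growth = division inhibition.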
BCR signal inh: qHTS Assay to Find Inhibitors of Chronic Active B-Cell Receptor Signaling | ABC-DLBCL IkBa-CBG/CBR reporter, luminescence ratio, 4 h | Potency, µM (highest dose often 46.1 µM), most hits filed as inhibitors | 340,000 tested, 0.05% active | AID 493014, 2011; active means well fitted inhibition curve with a large enough effect in the signal ratio, with a control signal flat, not every such curve was filed as active; inconclusive means small, poorly fitted or top-dose-only effect, or effect the other way, or a change in a side signal; the % refers to the signal ratio
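Cell line TMD8 (human ABC DLBCL), stably expressing tet-inducible CBG68-IkBa fusion and CBR; IMDM/0.5% FBS; cpd up to 46 uM; dox induction, 4 h, 37C/5% CO2; dual luminescence; green/red ratio; MG132 control.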
PTHR1 agonist: qHTS for PTHR1 Agonists: Primary Screen; Parathyroid hormone/parathyroid hormone-related peptide receptor (Homo sapiens), Q03431; HEK293 GP2 PTHR1 cells, GloSensor cAMP luminescence, 1 h; Potency, µM (highest dose often 115 µM), most hits filed as activators; 410,000 tested, 0.075% active; AID 743266, 2014; further: nearly all actives have a fitted effect of over 55% in size
Target sequence (Q03431 whole entry, looked up): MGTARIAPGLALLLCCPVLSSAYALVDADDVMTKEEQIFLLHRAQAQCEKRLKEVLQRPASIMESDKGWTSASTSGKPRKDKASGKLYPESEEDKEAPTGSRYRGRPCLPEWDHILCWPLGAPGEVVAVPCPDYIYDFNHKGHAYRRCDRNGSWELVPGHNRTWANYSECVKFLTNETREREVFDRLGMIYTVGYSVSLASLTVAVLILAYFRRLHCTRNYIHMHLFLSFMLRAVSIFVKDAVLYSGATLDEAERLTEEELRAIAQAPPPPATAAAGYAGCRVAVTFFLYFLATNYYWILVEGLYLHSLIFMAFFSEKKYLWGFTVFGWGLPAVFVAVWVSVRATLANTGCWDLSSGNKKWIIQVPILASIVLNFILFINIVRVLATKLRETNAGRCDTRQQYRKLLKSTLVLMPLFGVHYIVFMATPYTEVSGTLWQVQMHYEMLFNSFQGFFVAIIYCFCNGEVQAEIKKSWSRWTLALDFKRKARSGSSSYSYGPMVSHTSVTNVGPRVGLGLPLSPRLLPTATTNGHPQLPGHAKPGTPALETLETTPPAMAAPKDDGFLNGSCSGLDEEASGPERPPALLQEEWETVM
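HEK-293-derived GP2 cells expressing PTHR1 and a GloSensor cAMP reporter, 3,000/well, plated overnight, given luciferin plus IBMX (each 0.5 mM as added) for 1 h at 37 °C, then compound for 1 h at 37 °C. Luminescence was read after 15 min at room temperature.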
BRCA1 expr up: qHTS Assay to Identify Small Molecule Activators of BRCA1 Expression | MCF7-BRCA1-FFLuc reporter, luminescence, 48 h; response scale: scaled: vehicle 0%, 10 µM genistein 100% | Potency, µM (series often up to 46.1 µM), actives largely listed as activators | 380,000 tested, 1.1% active; further: nearly all actives have a fitted effect of over 80% in size
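MCF7 cells carrying a BRCA1-firefly luciferase reporter (2000 cells/well, phenol-red free MEM) were attached for 2 h at 37 °C, then given compounds for 48 h. Luminescence was read 15 min after luciferase reagent; activity normalized to genistein (10 microM) and DMSO.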
TCR activator: Activators of T cell receptors: qHTS campaign. Potency, µM (doses to about 9.22 µM), usual class: activators. 330,000 tested, under 10 active. primary human leukocytes, anti-CD3, IL-2 HTRF, 48 h
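1) Mix primary human leukocytes, a-CD3 beads and compound. 2) Incubate 48 hr. 3) Add HTRF IL-2 reagents (a-IL-2-K, a-IL-2-d2).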
A number is an active result; - = inactive; ? = inconclusive; . = no result given; ! = a repeat was not active. Unless noted, the call rests on the fitted dose curve; in most records, active means well fitted curve in the direction sought with a large enough effect; inconclusive means small, poorly fitted or top-dose-only effect, or another doubt; inactive means no such curve, though single readings can be large; an effect the other way counts as inactive or inconclusive.

SMILES | IL-2 act | Mito fusion yeast | BCR signal inh | PTHR1 agonist | BRCA1 expr up | TCR activator
COc1ccc(-n2c(SCC(=O)Nc3ncc(Cl)cc3Cl)nc3ccccc32)cc1 | . | - | ? | . | . | .
O=C(NCCCc1cnc[nH]1)NCCCN(Cc1ccc(Cl)cc1)c1ccc(Br)cn1 | . | . | . | . | - | .
Cc1ccc(/C=N/N2CCN(c3ccccn3)CC2)o1 | - | - | ? | - | 10µM | -
c1ccc(CCc2nc3ccccc3[nH]2)cc1 | - | - | ? | - | 6.3µM | -
CCN1C[C@@H]2[C@@H]3C(=O)N(Cc4ccccc4)C(=O)[C@@H]3[C@](Cc3ccccc3)(C(=O)OC)N2C1=NC | - | . | - | - | - | -
Cc1cccc(CNC(=O)c2ccc3nc(Cc4ccccc4F)oc3c2)n1 | - | - | - | - | 12.6µM | -
COc1ccc(NC(=O)/C=C/c2cccc(F)c2)cn1 | - | - | - | - | 7.1µM | -
CCOC(=O)c1c(NC(=O)c2ccc(S(=O)(=O)N3CCC(C)CC3)cc2)sc2c1CCN(CC)C2 | . | . | - | - | - | .
COc1ccccc1C(=O)NC(=S)Nc1cccnc1Cl | - | - | ? | - | - | -
CCc1ccc(NC(=O)c2ccccc2Br)cc1 | - | - | ? | - | 3.2µM | -
c1ccc(Cc2nc(-c3ccccn3)no2)cc1 | - | - | - | - | 5µM | -
O=C(OCCF)N1CCN(/[N+]([O-])=N/Oc2ccc([N+](=O)[O-])cc2[N+](=O)[O-])CC1 | . | . | . | . | - | .
COc1ccccc1C1C=C(c2ccc(Cl)cc2)Nc2nc(-c3ccc(Cl)cc3)nn21 (stereo not drawn) | . | . | . | - | . | .
Fc1ccc(-c2nnc(-c3ccc(Cl)cc3)o2)cc1 | - | - | ? | - | 2µM | -
CCOCC(=O)NC1CCc2cc(OC)c(OC)c(OC)c2-c2ccc(SC)c(=O)cc21 (stereo not drawn) | - | . | . | - | ? | -
CCC(=O)N/N=C/c1ccc(-c2ccc([N+](=O)[O-])cc2)o1 | - | - | - | - | - | -
CN1CCN(c2ccc(NC(=S)NC(=O)/C=C/c3ccco3)cc2)CC1 | - | - | - | - | 4.47µM | -
O=C(NC1=NCCS1)c1cccc(OC(F)F)c1 | - | ? | - | - | 2.8µM | -
COc1ccc(-c2nc(SC)n(C(=O)c3ccco3)n2)cc1 | - | - | ? | - | 11µM | -
Cc1ccc(Cn2ccc(=O)c(OCc3ccccc3)c2C)cc1 | - | - | - | - | 11.2µM | -
Cc1ccc(C(=O)c2cc3ccccc3o2)cc1C | - | - | ? | - | 11.2µM | -
Cc1ccc(C(=O)OCC(=O)N2CCCCCC2)c(O)c1 | - | - | ? | - | 13µM | -
O=C(NCC1CCCO1)C(c1cccs1)N(Cc1cccs1)C(=O)c1ccc(-c2ccccc2)[nH]1 (stereo not drawn) | - | 16µM | ? | - | - | -
O=C(Nc1ccc(N2CCCC2)c(Cl)c1)c1ccc(Br)o1 | - | - | - | - | 4µM | -
Cc1ccc(CC(=O)Nc2nc3ccccc3s2)cc1 | - | - | ? | - | ? | -
SMILES | IL-2 act | Mito fusion yeast | BCR signal inh | PTHR1 agonist | BRCA1 expr up | TCR activator
OCC(O)C[n+]1cccc(Br)c1 (stereo not drawn) | . | . | . | . | - | .
O=C(c1cc(COc2ccc(F)cc2Cl)on1)N1CCSCC1 | - | - | - | - | 6.31µM | -
CN(CC(=O)Nc1c(Cl)cccc1Cl)C(=O)c1cc(-c2cccs2)nn1-c1ccccc1 | - | 20µM | - | - | - | -
C[C@H](CO)N1C[C@H](C)[C@@H](CN(C)C(=O)Nc2ccc3c(c2)OCO3)Oc2c(NC(=O)Cc3ccccc3)cccc2C1=O | - | . | - | - | - | -
O=C(NCCc1ccccc1)C(=O)NC1CCCCC1 | - | - | - | - | 4µM | -
COCCNC(=O)C1CCCN(C(=O)c2cc(-c3cccs3)oc2C)CC1 (stereo not drawn) | - | . | . | - | - | .
CN1/C(=C\C=C2/SC(=S)NC2=O)C(C)(C)c2ccccc21 | - | - | - | - | - | -
O=C1C2CC=CCC2C(=O)N1Cc1ccccc1Cl (stereo not drawn) | - | - | - | - | - | -
CC1(C)CC(CCNC(=O)CCl)(c2ccccc2)CCO1 (stereo not drawn) | - | - | ? | - | - | -
Cc1ccc(-c2noc(CN3CCCCC3)n2)cc1 | - | - | - | - | 2.5µM | -
CN(C)/[N+]([O-])=N/Oc1cc(F)c([N+](=O)[O-])cc1[N+](=O)[O-] | . | . | . | . | - | .
Cc1ccc(C)n1-c1ccc(-c2ccn[nH]2)cc1 | - | - | - | - | - | -
O=C(Nc1ccc2c(c1)OCO2)OCc1ccccc1 | - | - | ? | - | 2.24µM | -
COc1ccccc1/C=N\NC(=O)c1ccc(COc2ccc(C)c(C)c2)o1 | - | . | . | - | 5.6µM | -
CCOC(=O)N1CCN(Cc2cn[nH]c2-c2cc3ccccc3o2)CC1 | - | - | ? | - | - | -
CCCCNc1ccc(/C=C2\C=Cc3ccccc32)cc1 | . | . | . | . | 6.3µM | .
COC(=O)C1C(=O)c2c([nH]c(C(=O)OC3CCCC3C)c2C)CC1C (stereo not drawn) | - | ? | - | - | ? | -
O=C(Nc1ccc(NC(=O)c2cccs2)cc1)c1ccccc1 | - | - | - | - | - | -
CCc1nc2ccc(C(=O)Nc3ccc(C(N)=O)cc3)cn2c1N(CCC(C)C)CCN(C)C | - | . | . | - | - | .
Cc1nn(-c2ccccc2)c(OC(=O)C(C)C)c1Sc1ccc(Cl)cc1 | . | . | . | - | . | .
CCn1cc(Br)c(C(=O)NC(C)c2ccccc2)n1 (stereo not drawn) | 71.7 | - | . | - | - | -
Cc1cnc(C(=O)Nc2ccccc2F)cn1 | - | - | ? | - | 5µM | -
CNc1ncc(C(=O)c2ccc(Cl)cc2)s1 | - | - | - | - | 4.5µM | -
O=C(NC(=S)N1CCOCC1)c1ccc([N+](=O)[O-])cc1 | - | - | 23µM | ? | - | -
O=C(O)CC(NC(=O)C12CC3CC(CC(C3)C1)C2)c1cc([N+](=O)[O-])ccc1Cl (stereo not drawn) | - | 3.5µM | - | - | - | -
C1=Nc2ccccc2/C1=C/c1c[nH]c2ccccc12 | . | . | . | . | - | .
Cc1ccc(OCc2ccc(C(=O)Nc3ccc(S(N)(=O)=O)cc3)o2)cc1 | - | - | - | - | 10µM | -
Cc1c(NC(=S)N/C(=N/S(=O)(=O)c2ccc(Cl)cc2)c2ccccc2)c(=O)n(-c2ccccc2)n1C | - | - | - | - | - | -
Cc1ccc2nc(-c3cccnc3)oc2c1 | - | - | ? | - | 3.2µM! | -
CS(=O)(=O)c1ccc2nc(NC(=O)c3cccc([N+](=O)[O-])c3)sc2c1 | - | - | - | - | 5.6µM | .

High-throughput results as filed in PubChem.
